Results reported in the OligoGym collection.

molecular target: HIP1R; experiment: pooled miR-30 sensor sort-seq; sequence = guide strand; settings: shRNA
Also: reference of the scale not given here.

Sequence | sensor-assay potency score (higher = more potent)
TAATCAAACATCTCCACAGTGA | -0.629
TTGGTCAGCAGCAGCTTGGTGT | -0.763
TTGATGGCTTTGCTGATGCTGA | -1.07
TTGGTGGTTACACTTCGGGGGG | -1.01
TTCTTGGTGGTTACACTTCGGG | -1.05

molecular target: HIST1H2BM; experiment: as above; settings: shRNA

Sequence | sensor-assay potency score (higher = more potent)
TAGCAGTAGGCGCACGGCCGTC | -1.42
TTTGCGCTTCTTTCCATCCTTC | -0.136
TTAATGGCCTTCTTGGAGCCTT | -0.535
TTGTACACATACACAGAGTAGC | -0.844
TTCCATCCTTCTTCTGAGCCTT | -0.589
TCCATCCTTCTTCTGAGCCTTG | -1.16
TTCTTTCCATCCTTCTTCTGAG | -0.665
ATACACAGAGTAGCTCTCCTTG | -0.936
TACACAGAGTAGCTCTCCTTGC | -0.828
TTGTTAATGGCCTTCTTGGAGC | -1.15
TAGCCTTGGAAGAGATGCCGGT | -0.26
TACACATACACAGAGTAGCTCT | -0.419

molecular target: HIST1H2BN; experiment: as above; settings: shRNA

Sequence | sensor-assay potency score (higher = more potent)
TACACGTACACGGAGTAGCTCT | -0.756
TTTGTCACTGCCTTCTTGGAGC | -0.47
TTCTTGGAGCCTTTCTTCGGGG | -0.852
TTCTGGGCCTTTGTCACTGCCT | -1.05
TTGCCGTCCTTCTTCTGGGCCT | -0.777
TTGTACACGTACACGGAGTAGC | -0.485
TTGGAGCCTTTCTTCGGGGCAG | -0.909
TCGAAGATGTCATTGACGAAGG | -1.38
TTGGACGAGATACCGGTGTCGG | -1.16
TGGCCTTGGACGAGATACCGGT | -1.2
TCACTGCCTTCTTGGAGCCTTT | -1.34
TCTTCTGGGCCTTTGTCACTGC | -0.0714
TTCTTCTGGGCCTTTGTCACTG | -0.654

molecular target: HIST1H4A; experiment: as above; settings: shRNA

Sequence | sensor-assay potency score (higher = more potent)
AAAAACACCTTGAGCACCCCGC | 0.101
AACACCTTGAGCACCCCGCGAG | -0.99
TTGTCACGCAACACCTTGCGGT | -0.404
TAGATCAGACCAGAGATCCGCT | 0.162
TCACGCAACACCTTGCGGTGGC | 0.266
TGTCACGCAACACCTTGCGGTG | -1.69
TGACTGTCTTGCGCTTGGCGTG | -1.68
TATAGGTGACAGCGTCACGGAT | -1.01
ATAGGTGACAGCGTCACGGATC | -0.773
TAGACCACGTCCATGGCAGTGA | -0.363
